Measurements reported in PubChem BioAssay (NCI).
About 79,000 compounds went through this panel and 15% of them were active in at least one assay; those are over-represented in the sample as a whole. Calls of active or inactive are those of the source. No stated cut-off is given here; in the data, active means growth inhibition above about 70%; inactive means the rest.

Columns and labels:
[1] = NCI Yeast Anticancer Drug Screen. Data for the wt1 strain (AID 149);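 further: 0% = growth of vehicle-treated wt1 cultures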; settings: S. cerevisiae wt1 strain (SPY 50644) growth inhibition, hits give high values
Procedure, shortened: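 Yeast wt1 strain exposed to compounds; growth inhibition measured relative to vehicle-treated controls.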

[2] = NCI Yeast Anticancer Drug Screen. Data for the rad50EPP+ strain (AID 151);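 further: 0% = growth of vehicle-treated control cultures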; settings: S. cerevisiae rad50 mutant strain, hits give high values
Procedure, shortened: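 Yeast strain carrying rad50 alteration (rad50EPP+) exposed to compounds; growth inhibition measured relative to vehicle-treated controls.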

[3] = NCI Yeast Anticancer Drug Screen. Data for the rad50 strain (AID 155);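 further: 0% = growth of vehicle-only cultures of the same strain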; settings: S. cerevisiae rad50 strain growth inhibition, hits give high values
Procedure, shortened: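 Yeast carrying a defined DNA repair defect were exposed to test compounds, and growth was compared with vehicle-treated controls to give percent inhibition.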

[4] = NCI Yeast Anticancer Drug Screen. Data for the mec2-1 strain (AID 157); settings: S. cerevisiae mec2-1 strain, hits give high values
Procedure, shortened: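 mec2-1 yeast strain, carrying an alteration in DNA damage repair or cell cycle control, was exposed to compounds; growth inhibition was measured relative to vehicle-treated controls.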

[5] = NCI Yeast Anticancer Drug Screen. Data for the rad14 strain (AID 159);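 further: 0% = growth of vehicle-treated control cultures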; settings: S. cerevisiae rad14 strain growth inhibition, hits give high values
Procedure, shortened: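 Yeast cells carrying a defined DNA-repair defect were exposed to compounds, and growth inhibition was calculated relative to vehicle-treated control cultures.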

[6] = NCI Yeast Anticancer Drug Screen. Data for the sgs1 mgt1 strain (AID 161);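 further: 0% = growth of cultures given vehicle only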; settings: S. cerevisiae sgs1 mgt1 strain, hits give high values
Procedure, shortened: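 This yeast growth screen uses a strain with defined DNA-repair lesions; compound-treated growth is compared with vehicle-treated growth.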

[7] = NCI Yeast Anticancer Drug Screen. Data for the CLN2oe strain (AID 163);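 further: 0% = growth of vehicle-only control cultures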; settings: S. cerevisiae CLN2oe strain, hits give high values
Procedure, shortened: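 Yeast cells carrying a defined cell-cycle control alteration were exposed to test compounds. Growth inhibition was scored against vehicle-treated control cultures.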

[8] = NCI Yeast Anticancer Drug Screen. Data for the cln2 rad14 strain (AID 165);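 further: 0% = growth equal to vehicle treated cultures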; settings: S. cerevisiae cln2 rad14 strain, hits give high values
Procedure, shortened: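 Yeast carrying cln2 and rad14 alterations (cell cycle control and DNA damage repair) were exposed to compounds. Growth inhibition was measured against vehicle-treated controls.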

[9] = NCI Yeast Anticancer Drug Screen. Data for the bub3 strain (AID 167); settings: S. cerevisiae bub3 mutant strain, hits give high values
Procedure, shortened: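 Compounds were applied to a genetically altered yeast strain carrying a cell-cycle control defect. Growth inhibition was scored against vehicle-treated controls.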

[10] = NCI Yeast Anticancer Drug Screen. Data for the wt2 strain (AID 169);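 further: 0% = growth of vehicle-treated yeast cultures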; settings: S. cerevisiae wt2 strain growth inhibition, hits give high values
Procedure, shortened: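 Yeast cells were exposed to test compounds, and growth inhibition was measured relative to vehicle-treated controls.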

[11] = NCI Yeast Anticancer Drug Screen. Data for the mlh1 strain (AID 171);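 further: 0% = growth of vehicle-treated control cultures of the same strain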; settings: S. cerevisiae mlh1 strain growth inhibition, hits give high values
Procedure, shortened: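 Yeast carrying a defined genetic alteration in DNA damage repair or cell cycle control were exposed to test compounds. Growth inhibition was measured relative to vehicle-treated controls.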

[12] = NCI Yeast Anticancer Drug Screen. Data for the sgs1 strain (AID 173);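 further: 0% = growth of vehicle-only control cultures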; settings: S. cerevisiae sgs1 mutant, hits give high values
Procedure, shortened: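 Yeast mutant strains carrying defined defects in DNA damage repair or cell cycle control were exposed to test compounds. Growth inhibition was scored against vehicle-treated controls.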

[13] = NCI Yeast Anticancer Drug Screen. Data for the mlh1 rad18 strain (AID 175); settings: S. cerevisiae mlh1 rad18 strain growth inhibition, hits give high values
Procedure, shortened: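 Growth inhibition of the yeast strain was measured after compound exposure and expressed relative to vehicle-treated controls. The strain carries defined defects in DNA damage repair.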

[14] = NCI Yeast Anticancer Drug Screen. Data for the rad18 strain (AID 177); settings: S. cerevisiae rad18 mutant growth inhibition, hits give high values
Procedure, shortened: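 Yeast carrying a defined DNA damage repair alteration were exposed to compounds. Growth inhibition was expressed relative to vehicle-treated controls.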

[15] = NCI Yeast Anticancer Drug Screen. Data for the mgt1 strain (AID 153); settings: S. cerevisiae mgt1 mutant growth inhibition, hits give high values
Procedure, shortened: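 Yeast mgt1 strain (DNA repair/cell-cycle alteration panel) exposed to compounds; growth inhibition measured relative to vehicle-treated controls.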

[16] = at 5.0 µM (retest, dose inferred, filed as 0.5)
[17] = at 50.0 µM (retest, dose inferred, filed as 5.0)

Measured: growth inhibition

O=S(=O)(CCC[C@H]1[C@@H](CCOCc2ccccc2)C2CCCN1O2)c1ccccc1 (stereo partly drawn)
inactive: [1]; at 1.2 µM 2% | [1]; at 3.7 µM 2% | [1]; at 11.0 µM 1% | [1]; at 33.0 µM 1% | [1]; at 100.0 µM 19% | [2]; at 1.2 µM 0% | [2]; at 3.7 µM -1% | [2]; at 11.0 µM 2% | [2]; at 33.0 µM 2% | [2]; at 100.0 µM 4% | [3]; at 1.2 µM -3% | [3]; at 3.7 µM -13% | [3]; [16] -9% | [3]; at 11.0 µM -13% | [3]; at 33.0 µM 10% | [3]; [17] -11% | [3]; at 50.0 µM -4.6% | [3]; at 100.0 µM 22% | [4]; at 1.2 µM 4% | [4]; at 3.7 µM 4% | [4]; [16] -9% | [4]; at 11.0 µM 5% | [4]; at 33.0 µM 13% | [4]; [17] -22% | [4]; at 50.0 µM -19.2% | [4]; at 100.0 µM 27% | [5]; at 1.2 µM 1% | [5]; at 3.7 µM -3% | [5]; at 11.0 µM 3% | [5]; at 33.0 µM 10% | [5]; at 100.0 µM 25% | [6]; [16] 9% | [6]; [17] 20% | [6]; at 50.0 µM -23.6% | [7]; at 1.2 µM 1% | [7]; at 3.7 µM 6% | [7]; at 11.0 µM 5% | [7]; at 33.0 µM 16% | [7]; at 100.0 µM 37% | [8]; [16] -7% | [8]; [17] 46% | [8]; at 50.0 µM 42.5% | [9]; at 1.2 µM 1% | [9]; at 3.7 µM 2% | [9]; [16] 22% | [9]; at 11.0 µM 2% | [9]; at 33.0 µM 6% | [9]; [17] 10% | [9]; at 50.0 µM -12.1% | [9]; at 100.0 µM 12% | [10]; at 1.2 µM -1% | [10]; at 3.7 µM -1% | [10]; at 11.0 µM -3% | [10]; at 33.0 µM 2% | [10]; at 100.0 µM 26% | [11]; at 1.2 µM 3% | [11]; at 3.7 µM 3% | [11]; at 11.0 µM 1% | [11]; at 33.0 µM 7% | [11]; at 100.0 µM 26% | [12]; at 1.2 µM 2% | [12]; at 3.7 µM 3% | [12]; at 11.0 µM 2% | [12]; at 33.0 µM 19% | [12]; at 100.0 µM 41% | [13]; [16] -14% | [13]; [17] -2% | [13]; at 50.0 µM 0.4% | [14]; at 1.2 µM 2% | [14]; at 3.7 µM 6% | [14]; at 11.0 µM 4% | [14]; at 33.0 µM 7% | [14]; at 100.0 µM 19%

CCOC(=O)/C=C1\CCCn2c1ncc(C(=O)OCC)c2=O
inactive: [1]; at 1.2 µM 2% | [1]; at 3.7 µM 5% | [1]; at 11.0 µM 6% | [1]; at 33.0 µM 10% | [1]; at 100.0 µM 17% | [2]; at 1.2 µM -1% | [2]; at 3.7 µM -2% | [2]; at 11.0 µM -2% | [2]; at 33.0 µM -4% | [2]; at 100.0 µM -1% | [15]; at 1.2 µM 3% | [15]; at 3.7 µM 2% | [15]; at 11.0 µM 6% | [15]; at 33.0 µM -2% | [15]; at 100.0 µM 26% | [3]; at 1.2 µM -1% | [3]; at 3.7 µM -8% | [3]; [16] 8% | [3]; at 11.0 µM -3% | [3]; at 33.0 µM 20% | [3]; [17] 30% | [3]; at 50.0 µM 69.5% | [3]; at 100.0 µM 31% | [5]; at 1.2 µM 4% | [5]; at 3.7 µM 2% | [5]; at 11.0 µM 7% | [5]; at 33.0 µM 12% | [5]; at 100.0 µM 18% | [6]; [16] 4% | [6]; [17] 9% | [8]; [16] -25% | [8]; [17] 24% | [8]; at 50.0 µM 55.7% | [9]; at 1.2 µM 2% | [9]; at 3.7 µM 0% | [9]; [16] -13% | [9]; at 11.0 µM 4% | [9]; at 33.0 µM 10% | [9]; at 50.0 µM 59.5% | [9]; at 100.0 µM 28% | [10]; at 1.2 µM 1% | [10]; at 3.7 µM 2% | [10]; at 11.0 µM 4% | [10]; at 33.0 µM 11% | [10]; at 100.0 µM 28% | [11]; at 1.2 µM 2% | [11]; at 3.7 µM 3% | [11]; at 11.0 µM 8% | [11]; at 33.0 µM 15% | [11]; at 100.0 µM 38% | [12]; at 1.2 µM 3% | [12]; at 3.7 µM 5% | [12]; at 11.0 µM 6% | [12]; at 33.0 µM 24% | [12]; at 100.0 µM 51% | [13]; [16] 8% | [13]; [17] 48% | [14]; at 1.2 µM 1% | [14]; at 3.7 µM 5% | [14]; at 11.0 µM 14% | [14]; at 33.0 µM 30% | [14]; at 100.0 µM 55%
active: [6]; at 50.0 µM 81.7% | [9]; [17] 94% | [13]; at 50.0 µM 89.8%
